Data: PubChem BioAssay (NCATS)
Records with an inconclusive call do not appear. Entries that show only a call come without a potency. Unmarked numbers belong to inactive results. The source made the active and inactive calls. Calls come from the whole dose curve; as a rule, active = well fitted curve in the direction sought with a large enough effect; inconclusive = small, poorly fitted or top-dose-only effect, or another doubt; inactive = no such curve, though single readings can be large; an effect the other way counts as inactive or inconclusive.

Legend:
[1] = molecular target: Rap guanine nucleotide exchange factor 3 (Homo sapiens) (UniProt O95398); assay: Confirmatory qHTS for antagonist of cAMP-regulated guanine nucleotide exchange factor 3 (EPAC1) (AID 1645880); settings: EPAC1 Rap1B-BODIPY-GDP exchange, fluorescence; activity, negative = inhibition: at 115 µM (top of the series); note: nearly all actives have a fitted effect of over 55% in size; note: potency is the fitted concentration of half-maximal effect
Rap guanine nucleotide exchange factor 3 (Homo sapiens), sequence (O95398 whole entry, looked up): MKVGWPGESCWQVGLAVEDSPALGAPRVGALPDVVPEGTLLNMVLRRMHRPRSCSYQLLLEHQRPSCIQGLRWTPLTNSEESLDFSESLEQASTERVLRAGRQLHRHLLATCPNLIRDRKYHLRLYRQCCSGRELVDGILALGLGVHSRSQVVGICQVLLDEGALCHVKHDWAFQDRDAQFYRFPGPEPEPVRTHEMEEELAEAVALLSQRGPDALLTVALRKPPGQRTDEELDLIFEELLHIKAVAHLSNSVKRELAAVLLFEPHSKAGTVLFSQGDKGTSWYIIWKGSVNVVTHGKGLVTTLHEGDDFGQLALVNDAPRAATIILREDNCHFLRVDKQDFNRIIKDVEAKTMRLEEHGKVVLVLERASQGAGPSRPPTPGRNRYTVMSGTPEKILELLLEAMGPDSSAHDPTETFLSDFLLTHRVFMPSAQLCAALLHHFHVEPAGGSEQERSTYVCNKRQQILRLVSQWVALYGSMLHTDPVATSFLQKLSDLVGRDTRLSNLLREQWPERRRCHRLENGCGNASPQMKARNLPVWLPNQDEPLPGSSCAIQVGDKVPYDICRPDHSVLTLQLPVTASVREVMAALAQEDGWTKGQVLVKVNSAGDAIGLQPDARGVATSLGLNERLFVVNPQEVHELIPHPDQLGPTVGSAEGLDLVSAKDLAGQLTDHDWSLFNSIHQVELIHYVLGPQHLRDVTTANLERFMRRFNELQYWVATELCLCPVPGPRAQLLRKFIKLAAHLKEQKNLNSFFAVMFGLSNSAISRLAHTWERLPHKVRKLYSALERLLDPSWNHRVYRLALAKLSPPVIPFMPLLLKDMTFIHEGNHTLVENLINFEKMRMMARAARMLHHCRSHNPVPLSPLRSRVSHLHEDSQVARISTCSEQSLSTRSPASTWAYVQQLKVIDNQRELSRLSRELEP
How it was run: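 Released BODIPY-GDP fluoresces less than Rap1-bound BODIPY-GDP; the signal is followed at 480/540 nm at 5-min intervals over 30 min, after 5 min at room temperature. Reactions contain 100 nM EPAC1, 250 nM RAP1B-BODIPY-GDP and 50 uM GDP; results are normalized to ATA and DMSO.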

[2] = molecular target: Rap guanine nucleotide exchange factor 3 (Homo sapiens) (UniProt O95398); assay: Confirmatory qHTS for agonist of cAMP-regulated guanine nucleotide exchange factor 3 (EPAC1) (AID 1645881);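 note: EPAC1 catalysed release of BODIPY-GDP from Rap1B seen as fluorescence loss; nearly all actives have a fitted effect of over 75% in size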
[3] = molecular target: Rap guanine nucleotide exchange factor 4 (Homo sapiens) (UniProt Q8WZA2); assay: Confirmatory qHTS for agonist of cAMP-regulated guanine nucleotide exchange factor 4 (EPAC2) (AID 1645884);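 note: nucleotide exchange releases bodipy-GDP from Rap1 and this lowers its fluorescence; nearly all actives have a fitted effect of over 65% in size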
Rap guanine nucleotide exchange factor 4 (Homo sapiens), sequence (Q8WZA2 whole entry, looked up): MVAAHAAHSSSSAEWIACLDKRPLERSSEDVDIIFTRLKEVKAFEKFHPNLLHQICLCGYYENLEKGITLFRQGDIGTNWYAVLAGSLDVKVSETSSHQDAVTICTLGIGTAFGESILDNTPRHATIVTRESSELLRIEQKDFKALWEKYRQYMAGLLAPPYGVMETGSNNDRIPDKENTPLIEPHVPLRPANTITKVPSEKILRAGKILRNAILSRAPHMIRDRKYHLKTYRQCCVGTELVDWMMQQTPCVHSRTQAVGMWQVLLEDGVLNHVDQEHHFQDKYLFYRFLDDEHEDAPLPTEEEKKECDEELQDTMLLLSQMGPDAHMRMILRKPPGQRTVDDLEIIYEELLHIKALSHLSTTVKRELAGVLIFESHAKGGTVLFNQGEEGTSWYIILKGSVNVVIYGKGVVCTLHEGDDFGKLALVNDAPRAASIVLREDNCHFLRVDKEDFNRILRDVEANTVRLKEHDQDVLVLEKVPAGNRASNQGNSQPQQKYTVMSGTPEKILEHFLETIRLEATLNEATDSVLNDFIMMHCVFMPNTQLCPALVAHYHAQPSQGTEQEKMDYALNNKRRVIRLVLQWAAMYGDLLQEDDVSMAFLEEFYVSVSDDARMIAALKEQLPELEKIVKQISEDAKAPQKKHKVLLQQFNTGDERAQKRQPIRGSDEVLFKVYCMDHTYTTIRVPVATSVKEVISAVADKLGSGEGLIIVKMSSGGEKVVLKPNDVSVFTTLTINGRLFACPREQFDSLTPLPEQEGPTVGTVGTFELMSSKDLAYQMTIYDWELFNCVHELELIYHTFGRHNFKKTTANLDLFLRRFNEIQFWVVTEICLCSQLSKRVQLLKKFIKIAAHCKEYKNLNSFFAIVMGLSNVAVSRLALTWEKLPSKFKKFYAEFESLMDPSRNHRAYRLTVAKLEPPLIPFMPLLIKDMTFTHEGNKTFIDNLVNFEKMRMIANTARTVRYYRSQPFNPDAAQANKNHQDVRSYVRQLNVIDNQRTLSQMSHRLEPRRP

[4] = molecular target: Rap guanine nucleotide exchange factor 4 (Homo sapiens) (UniProt Q8WZA2); assay: Confirmatory qHTS for antagonist of cAMP-regulated guanine nucleotide exchange factor 4 (EPAC2) (AID 1645885); note: nearly all actives have a fitted effect of over 25% in size; note: potency is the fitted concentration of half-maximal effect
[5] = molecular target: Rap guanine nucleotide exchange factor 3 (Homo sapiens) (UniProt O95398); assay: Counterscreen qHTS for antagonist of cAMP-regulated guanine nucleotide exchange factor 3 (EPAC1) (AID 1645888)
How it was run: (§1)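 Measured: fluorescence of BODIPY-GDP bound to Rap1B, which falls as exchange proceeds. Conditions include 50 uM competing GDP, 5 and 30 min reads, and a later cAMP challenge for antagonist detection.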

[6] = molecular target: Rap guanine nucleotide exchange factor 3 (Homo sapiens) (UniProt O95398); assay: Counterscreen qHTS for agonist of cAMP-regulated guanine nucleotide exchange factor 3 (EPAC1) (AID 1645889); note: nearly all actives have a fitted effect of over 40% in size
How it was run: as §1

Row | Structure (SMILES) | Potency [1] | Potency [2] | Potency [3] | Potency [4] | Potency [5] | Potency [6] | activation [3] | activity change, negative = inhibition [5] | activation [6] | outcome [4]
1 | Cc1ccc(S(=O)(=O)Nc2ccc3cc([N+](=O)[O-])ccc3c2[N+](=O)[O-])cc1 | 21.3 µM (active) | inactive | inactive | inactive | inactive | inactive |  |  |  | 
2 | COC(=O)c1ccc(CSc2ccc3nnc(-c4cccc(F)c4)n3n2)o1 | inactive | inactive |  | inactive |  |  | -3.47% [at 17.1 µM, percent relative to cAMP agonist control] | -19.6% [at 30.8 µM] | 0.6% [at 30.8 µM] | 
3 | COc1cccc(NS(=O)(=O)c2ccc3c(c2)C2C=CCC2C(c2ccc(C(=O)O)cc2)N3)c1 (stereo not given) | 9.53 µM (active) | inactive | inactive | inactive | inactive | inactive |  |  |  | 
4 | COCCn1c(-c2ccc(Br)cc2)csc1=Nc1cccnc1 | inactive | inactive | inactive | inactive | inactive | inactive |  |  |  | 
5 | COC(=O)CCNC(=O)NC(CCC(C)C)c1c(-n2cccc2)sc2c1CCN(C)C2 (stereo not given) | inactive | inactive | inactive | inactive | inactive | inactive |  |  |  | 
6 | COC(=O)c1ccc2nc(-c3ccccc3)c(Cc3ccccc3C(F)(F)F)n2c1 | inactive | inactive | inactive | 0.757 µM (active) | inactive | inactive |  |  |  | 
7 | Cc1ccc(-c2c3c(=O)n(C)c(=O)n(C)c3c3c(C(F)(F)F)nc4ccccc4n23)cc1 | inactive | inactive | inactive | inactive | inactive | inactive |  |  |  | 
8 | COc1ccc(/C(N)=N/OC(=O)c2ccc(C)c([N+](=O)[O-])c2)cc1 | inactive | inactive |  | inactive |  |  | 8.03% [at 17.1 µM, percent relative to cAMP agonist control] | 4.78% [at 30.8 µM] | 16.7% [at 30.8 µM] | 
9 | COc1cccc2c1OC1(C)CC2/C(=C(\C)O)C(=O)N1 (stereo not given) | inactive | inactive | inactive | inactive | inactive | inactive |  |  |  | 
10 | CCOC(=O)N1CCN(C(=O)C(C)(C)Oc2ccc(Cl)cc2)CC1 | inactive | inactive |  | 0.239 µM (active) |  |  | 3.62% [at 17.1 µM, percent relative to cAMP agonist control] | 6.37% [at 30.8 µM] | 21.9% [at 30.8 µM] | 
11 | COc1ccc(C2CC(c3cccs3)=NN2C(=O)c2ccco2)cc1OC (stereo not given) | inactive | inactive |  | inactive |  |  | 4.11% [at 17.1 µM, percent relative to cAMP agonist control] | -16.2% [at 30.8 µM] | 31.8% [at 30.8 µM] | 
12 | CCCN1C(=O)c2[nH]nc(-c3cccc(OC)c3)c2C1c1ccccn1 (stereo not given) | inactive | inactive | inactive |  | inactive | inactive |  |  |  | inactive [at 12.7 µM]
13 | CC1(C(=O)NS(=O)(=O)c2ccc3c(c2)CCO3)CCN1C(=O)C1(c2ccc(Cl)cc2)CCC1 (stereo not given) | 39.8 µM (active) | inactive |  | inactive |  |  | 1.36% [at 17.1 µM, percent relative to cAMP agonist control] | -29.8% [at 30.8 µM] | 34% [at 30.8 µM] | 
14 | Cc1ccc(S(=O)(=O)Nc2cc(C(=O)NCCN3CCCC3)ccc2N2CCCCC2)cc1 | inactive | inactive | inactive | inactive | inactive | inactive |  |  |  | 
15 | O=C(CC(=O)NC1CCCCC1)N/N=C/c1ccc(Cl)cc1 | inactive | inactive | inactive | inactive | inactive | inactive |  |  |  | 
16 | COc1ccccc1/C=C1\SC(=S)N(NS(=O)(=O)c2ccccc2)C1=O | 16.9 µM (active) | inactive | inactive | inactive | inactive | inactive |  |  |  | 
17 | N#C/C(=C(/O)C(Cl)(Cl)Cl)c1nc2ccccc2[nH]1 | inactive | inactive | inactive | inactive | inactive | inactive |  |  |  | 
18 | CC(C)Oc1nc(-c2ccccc2Cl)nc2ccccc12 | inactive | inactive | inactive | inactive | inactive | inactive |  |  |  | 
19 | COc1ccc(CCNC2CC(=O)N(CCc3ccc(OC)c(OC)c3)C2=O)cc1 (stereo not given) | inactive | inactive |  | inactive |  |  | 4.7% [at 17.1 µM, percent relative to cAMP agonist control] | -1.61% [at 30.8 µM] | 8.52% [at 30.8 µM] | 
20 | Cc1cccc(C(=O)Nc2cc(S(=O)(=O)N3CCOCC3)ccc2N2CCCC2)c1 | inactive | inactive | inactive | inactive | inactive | inactive |  |  |  | 
